Screening data deposited in PubChem BioAssay by several laboratories.
BJeLR viability: kills HRASV12-expressing BJeLR cells; inhibition, % (no concentration beside the values); actives 0.17% (n = 300,000); AID 1554; BJeLR (HRASV12) viability, CellTiter-Glo ATP luminescence, 48 h; in the data active means inhibition above about 50%; inconclusive means no clear call, values can overlap the other calls
GDH-TPI counter: counter-screen for M. tuberculosis FBA inhibitors: GDH-TPI coupled enzymes; GDH-TPI coupled enzyme counterscreen, NADH absorbance; inhibition, % at 4.8 µM; actives 1.2% (n = 360,000); AID 588335; in the data active means inhibition above about 30%;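 further: 0% = DMSO wells and 100% = wells lacking the enzyme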
Mtb FBA inh: inhibits M. tuberculosis FBA enzyme; purified M. tuberculosis FBA, fluorescence read-out; actives 2.3% (n = 360,000); AID 588726; inhibition, % at 1 µM; in the data active means inhibition above about 27%;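 further: 0% = vehicle and 100% = reference inhibitor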
Target sequence (P9WQA3 whole entry, looked up): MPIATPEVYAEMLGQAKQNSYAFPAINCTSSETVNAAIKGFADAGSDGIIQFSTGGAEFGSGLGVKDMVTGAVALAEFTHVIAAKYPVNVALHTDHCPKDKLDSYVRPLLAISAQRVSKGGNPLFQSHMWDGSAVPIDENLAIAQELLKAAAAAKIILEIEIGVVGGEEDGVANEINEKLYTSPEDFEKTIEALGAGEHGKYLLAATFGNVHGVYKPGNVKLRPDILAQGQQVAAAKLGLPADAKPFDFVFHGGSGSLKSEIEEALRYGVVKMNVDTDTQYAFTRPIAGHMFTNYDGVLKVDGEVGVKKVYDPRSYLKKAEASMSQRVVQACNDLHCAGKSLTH
PrP UTR inh: inhibition of PrP 5' UTR reporter expression. actives 0.35% (n = 340,000). inhibition, % (concentration not given with the values). cell-based PrP 5' UTR mRNA reporter, plate reader; in the data active means inhibition above about 52%; further: 0 = median of the neutral control wells
PrPC TRFRET: reduces human prion protein on the cell surface. P04156. cell surface PrPC, TR-FRET read-out. inhibition, % at 13.8 µM. actives 0.43% (n = 370,000). AID 720596; in the data active means inhibition above about 24%; further: 0% = median of the test wells and 100% = reference compound wells
PfHsp40 yeast: rescue of PfHsp40-mediated yeast toxicity; actives 0.68% (n = 340,000); S. cerevisiae expressing PfHsp40, growth rescue, ATP luminescence; growth rescue, % at 12.5 µM; in the data active means growth rescue above about 28%, passing the limit was not always enough; inconclusive means no clear call, values can overlap the other calls;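 further: yeast W303a lacking pdr1 and pdr3 grown in galactose medium; growth measured after three days at 30 °C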
Active calls of the source: *; ? = inconclusive; · = no result given; + = active, no number. An excerpt weighted towards active compounds, which were near 4.5% of everything screened.

SMILES	BJeLR viability	GDH-TPI counter	Mtb FBA inh	PrP UTR inh	PrPC TRFRET	PfHsp40 yeast
COCCCn1c(C(=O)NCCN2CCOCC2)cc2c(=O)n3ccccc3nc21	-2	10	+	4	-8	44*
CNC(=O)c1cc2c(cn1)[nH]c1ccccc12	-1	-11	19	-60	-2	60*
Cc1ccc(NC(=O)c2cc(N3C(=O)C=CC3=O)ccc2N2CCOCC2)cc1Cl	1	10	-3	-63	2	36*
CCOC(=O)N1CCN(C(=O)C[C@H]2C[C@@]3(C(=O)OC)C(=C[C@H](C4CCCC4)O[C@@H]3C)N(CCC3=CCCCC3)C2=O)CC1	·	·	·	·	0	·
Cc1ccc(S(=O)(=O)N2CCN(CCc3ccccc3)CC2)c(C)c1	-6	-4	0	-26	-2	-1
O=S(=O)(CC1NCc2ccccc21)NC1CCCC1 (centres undefined)	·	·	·	·	-9	·
COc1cc(OC)cc(-c2nc3ccccc3s2)c1	-2	7	9	-99	0	4
CCOc1cc(/C=N\Nc2ncc(F)c(N3CCOCC3)n2)ccc1Oc1nc(Cl)ncc1F	3	33*	-3	-17	-7	-1
CN(C)CCOc1ccc(-c2c(-c3ccccc3)sc3ccccc23)cc1	·	7	4	-14	-12	33*
O=C(NCCc1ccccc1)c1cc2sccc2n1Cc1ccccc1	4	4	156*	-11	10	1
COc1cc(/C=C/C(=O)OCC(=O)NC(=O)NC(C)(C)C)ccc1OCC#N	6	16	14	-5	2	83*
c1ccc2c(c1)[nH]c1c(N3CCCC3)ncnc12	1	14	3	-24	7	2
Cc1ccc(S(=O)(=O)N(CCC(=O)O)c2ccccc2)cc1	-23	-6	-4	-1	3	0
O=C1C(=C(c2ccccc2)c2ccccc2)Nc2ccccc21	-3	0	-7	-13	-20	78*
Cc1ccc(OCC(=O)NCc2cccs2)cc1	-4	-4	-2	-39	-2	9
CCN(CC)S(=O)(=O)c1ccc(Cl)c(NC(=O)COC(=O)c2ccc([N+](=O)[O-])o2)c1	-4	0	4	-13	-24	49*
COc1cccc(-c2nnc3sc(-c4ccc(Br)o4)nn23)c1	·	·	·	·	-5	·
CCN1CC(c2ccccc2)C(c2ccc(Cl)cc2)=N1 (centres undefined)	-10	1	5	-14	6	1
CN(C)/C=C/C(=O)c1ccc(Cl)cc1	-3	48*	2	-28	-6	0
CN(C)/C=C/C(=O)c1cccc(Cl)c1	-12	42*	-3	-17	-4	-1
CCOc1cc(/C=N/NC(=O)c2cccnc2)ccc1OCC(N)=O	·	14	-2	-10	7	1
CCOc1ccc(NC(=O)Cn2cc(C(=O)c3ccco3)c3ccccc32)cc1	2	14	-2	-3	-3	-1
COc1ccc(C2=NN3C(=O)c4c(ccc(OC)c4OC)C3C2)cc1 (centres undefined)	13	36*	1	-21	-12	1
COc1ccc(-c2nc(C#N)c(N3CCC(C(N)=O)CC3)o2)cc1	1	16	+	-6	1	0
O=C(NC1CCSc2ccccc21)c1cccc(Br)c1 (centres undefined)	-6	6	3	-15	6	94*
SMILES	BJeLR viability	GDH-TPI counter	Mtb FBA inh	PrP UTR inh	PrPC TRFRET	PfHsp40 yeast
COc1ccc(Nc2cc(C)nc3ccc(OC)cc23)cc1	-12	34*	2	-1	-18	-2
CC(=O)c1cc(-c2cc(C(=O)O)cc([N+](=O)[O-])c2)c(=O)n2c1CCC2	·	·	·	·	-14	·
COc1ccccc1N1CCN(C(=O)c2ccc(CN3CCOCC3)cc2)CC1	-3	-1	0	-11	5	1
S=C(NCCc1ccc(Cl)cc1)NC1CCCCC1	1	-3	1	-42	-4	200*
CC(COc1ccc(CC#N)cc1)CN1CCC(C(O)(c2ccccc2)c2ccccc2)CC1 (centres undefined)	·	·	·	·	-10	·
CCOc1ccc(/C=N/NC(=S)Nc2c(C)cccc2C)cc1	-2	32*	2	-11	17	8
Cc1c(O)ccc2c3c(c(=O)oc12)CCCC3	·	12	193*	-25	-1	3
CC(=O)c1ccc(N2CCN(C(=O)c3ccc4c(=O)n(-c5ccccc5)c(=O)[nH]c4c3)CC2)cc1	13	35*	0	-7	-4	0
CNc1nc(-c2ccccn2)nnc1-c1ccccc1	-1	5	1	-3	8	17
CC(C)=NNC(=O)c1c(O)c2ccccc2[nH]c1=O	7	5	-4	-20	2	100*
O=C(/C=C/c1ccccc1)NC(=S)NNC(=O)c1ccco1	-9	25	3	5	-5	35*
Cc1cc(=O)oc2cc(OC(C)C(=O)NCCCn3ccnc3)ccc12 (centres undefined)	-1	11	16	-1	0	95*
COc1ccc(-n2c(COc3ccc(C)cc3)nnc2SCC(=O)Nc2ccc(S(=O)(=O)Nc3cc(C)nc(C)n3)cc2)cc1	·	·	·	·	-4	·
CCCCN1C(=O)C(CC(=O)NC2CCCC2)CC(C(=O)N2CCCCCC2)=C1C (centres undefined)	·	·	·	·	0	·
CCn1c(=O)[nH]n(C/C(C)=C\c2c[n+](Cc3ccc4c(c3)OCO4)c(N)[nH]2)c1=O	·	·	·	·	-9	·
CCOc1ccccc1NC(=O)c1ccc(NC(=O)C2CCCO2)cc1 (centres undefined)	7	-2	0	-2	2	-1
COC(=O)[C@H]1C[C@]2(C(/C=C(\C)CCC=C(C)C)S(=O)(=O)c3ccccc3)c3ccccc3N[C@H]2N1 (some centres undefined)	·	·	·	·	-2	·
COc1ccc2c(Cl)c(C(=O)N/N=C/c3ccc4c(c3)OCO4)sc2c1	-20	47*	0	-18	3	0
COc1cccc(C(=O)N2CCC(Oc3cccnc3)CC2)c1	·	·	·	·	-4	·
COc1cc(/C=N/NC(=O)c2ccc3c(c2)OCO3)ccc1O	3	35*	1	-20	4	1
